# This is a sample that favours compounds with a hit; in the whole collection about 2.3% have one here.
# ANO1 block = TMEM16A chloride channel inhibitors, primary screen, cell-based, HTS | Anoctamin-1 (Mus musculus), Q8BHY3 | HEK293 TMEM16A/YFP iodide influx fluorescence, ionomycin | normalized B-score (activity score, 25-100; higher = stronger inhibition) at 10 µM | 310,000 tested, 1.2% active | AID 588511, 2011;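 active = ratio plate-corrected score three or more library SD toward inhibition, starting fluorescence score within five deviations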;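 note: score derived from kinetic fluorescence span divided by baseline fluorescence per well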
# CHT inh = inhibitors of human choline transporter CHT; High affinity choline transporter 1 (Homo sapiens), Q9GZV3; CHT-expressing cells, membrane potential dye, choline response; active compounds read low; B-score at 10 µM; 310,000 tested, 0.86% active;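 active = B-score over 3 SD under the library average, and starting fluorescence ratio not unusually high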;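 note: choline stimulus applied at its EC90 after an EC20 pre-addition; B-score computed on integrated fluorescence ratio after choline addition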
# CHT PAM = CHT positive allosteric modulators, primary screen, cell-based, membrane potential dye, choline EC20 | CHT-expressing cells; active compounds read high; LV-AA mutant CHT in HEK293 cells | B-score at 10 µM | 310,000 tested, 0.49% active;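 active = initial fluorescence not abnormally high and integrated response B-score, plate-corrected, over 3 SD above library mean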
# ANO1 activ = TMEM16A chloride channel activators or potentiators, primary screen, cell-based, HTS. B-score at 10 µM. 340,000 tested, 0.3% active. Anoctamin-1 (Mus musculus), Q8BHY3. HEK293 TMEM16A/YFP-H148Q/I152L, iodide quench fluorescence; active compounds read low;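 active = fluorescence-ratio B-score plate-corrected deviation score at least 3 library SD below zero, with starting fluorescence score within 5 deviations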;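 note: channel opened by trigger with iodide after compound preincubation; score built on the fluorescence ratio of max minus min over baseline; more negative score means more quench and so TMEM16A activation or potentiation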
# CHT activ conf = CHT activators, confirmation, cell-based, membrane potential dye, duplicate; shares compounds with CHT PAM; CHT-expressing cells, membrane potential dye fluorescence (FDSS); % of choline EC20–EC90 response window; HEK293 expressing CHT LV-AA mutant; choline added at its EC20; activation, % at 10 µM; 2,500 tested, 91% active; AID 504833, 2011;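 active = primary screen active, with duplicate mean activation above negative control mean plus 3 SD, cut at about 11% in these data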
# HEK293 MP dye = membrane potential response in parental HEK293 cells, counter-screen for CHT activator project, cell-based, membrane potential dye. shares compounds with CHT PAM. membrane potential dye fluorescence (FDSS); measured after EC20 choline addition. ratio readout change at 10 µM, hits read low. 2,500 tested, 62% active;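 active = duplicate-averaged ratio beyond 3 SD from buffer wells, up or down, though filed actives are nearly all decreases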
# The depositor's hits bear a star; i = inactive; nt = no result given.
SMILES,ANO1 block,CHT inh,CHT PAM,ANO1 activ,CHT activ conf,HEK293 MP dye
CC(C)N(C(=O)COC(=O)c1cccc(N(C)C)c1)c1ccccc1,i,i,i,i,nt,nt
COc1ccc(NC(=O)CS(=O)c2ccc(Br)cc2)cc1 (stereo not given),i,i,i,i,nt,nt
CCCC(=O)N/C(N)=N/c1nc(C)c2ccccc2n1,i,i,i,i,36*,-46*
CC1(C)CC(N2CCN(c3ccccc3)CC2)=CC(=[N+]2CCCC2)C1,i,i,i,i,41*,i
CCOC(=O)C1CCN(C(=O)CCc2nnc3ccc(N4CCN(C)CC4)nn23)CC1,i,i,8.1*,i,73*,-72*
C=C1CCN(c2ccc(C(=O)NCc3ccccc3)cc2[N+](=O)[O-])CC1,i,i,i,i,nt,nt
CN(C(=O)COC(=O)c1ccc(Cl)s1)C1(C#N)CCCCC1,nt,nt,nt,i,nt,nt
CCCC(c1nnnn1CS(=O)(=O)c1ccc(C)cc1)N1CCN(c2ccccc2)CC1 (stereo not given),i,i,7*,i,14*,i
Cc1ccc(SC(C)C(=O)Nc2ccccc2-c2ccccc2)cc1 (stereo not given),i,i,i,i,7,i
CN(Cc1ccc(C(C)(C)C)cc1)C(=O)C1CSC2(C)CCC(=O)N12 (stereo not given),nt,nt,nt,i,nt,nt
CN(C)CCCn1c(NCc2ccc3c(c2)OCO3)nc2ccccc21,i,i,i,i,35*,-50*
O=C(COC(=O)c1cc[n+]([O-])cc1)Nc1ccc(Cl)cc1[N+](=O)[O-],i,i,i,i,20*,-44*
C[C@H]1CCC(=O)N([C@H](COc2ccccc2)Cc2ccccc2)CC1,i,i,6.3*,i,40*,i
Cc1ccc(N2C(=O)c3cccc4cccc(c34)C2=O)cc1,i,i,i,i,nt,nt
Cn1c(=O)c2c(ncn2CC(=O)Nc2cc(S(=O)(=O)N3CCCCC3)ccc2Cl)n(C)c1=O,nt,nt,nt,i,nt,nt
CCOC(=O)N1CCC(NC(=O)Cn2nc(Cc3ccncc3)c3ccccc3c2=O)CC1,i,i,i,i,nt,nt
O=S(=O)(CC=CCS(=O)(=O)c1ccccc1)c1ccccc1,nt,nt,nt,i,nt,nt
CCn1c2c(c(=N)c3c1CCC3)CCCC2,i,i,9.3*,i,68*,-65*
Cc1cc(N2CCN(C)CC2)nc2ccc(NC(=S)NCCCN3CCc4ccccc4C3)cc12,i,i,i,i,nt,nt
Cc1ccc([N+](=O)[O-])cc1-c1ccc(/C=N/NC(=O)CN2CCOCC2)o1,i,i,i,i,51*,-51*
CCN(CC)C(=O)C(=O)c1cn(CCOc2ccccc2)c2ccccc12,i,i,i,i,7,i
CC(=O)Oc1c(Cl)cc(N(C(C)=O)S(=O)(=O)c2ccccc2)c2ccccc12,i,i,i,i,nt,nt
Cc1nnc(SCC(=O)NCC2CCCO2)n1Cc1ccccc1 (stereo not given),nt,nt,nt,i,nt,nt
CCN(CC)CCN(Cc1cc2ccc(C)c(C)c2[nH]c1=O)C(=S)NCc1ccco1,i,i,i,i,16*,-25*
Nn1c(SCC(=O)NCCc2ccc(F)cc2)nnc1C1CCCCC1,nt,nt,nt,i,nt,nt
CC(=O)N1CCC(=NNc2ccnc3cc(Cl)ccc23)CC1,i,i,i,i,41*,-24*
N#Cc1c(C(F)(F)F)cc(-c2ccc(F)cc2)[nH]c1=O,i,i,i,i,nt,nt

# High-throughput results: PubChem, Johns Hopkins Ion Channel Center
